In assay [1] the target is Androgen receptor (Homo sapiens) (UniProt P10275). Nature of the assay: qHTS assay to identify small molecule antagonists of the androgen receptor (AR) signaling pathway using the MDA cell line in the presence of 0.5 nM R1881 (AID 1259243). Further: nearly all actives have a fitted effect of over 50% in size. Further: potency means the concentration at half of the fitted maximal effect. The method, boiled down:
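With R1881 held at 0.5 nM (final), compound effects on MMTV-luciferase expression in MDA-kb2 cells were scored by luminescence after a 16 hr, 37C incubation.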
(In general: In qHTS, concentration-response curves come from the screen itself.)

Assay [2] is described as follows: qHTS assay to identify small molecule HDAC inhibitors (AID 1259364).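 Further: wild-type HCT-116 cells with endogenous class I/II HDAC activity; top concentration of the series differs between compounds; nearly all actives have a fitted effect of over 45% in size.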 In short, it runs like this: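 Screening used wild-type human colon HCT-116 cells incubated overnight, dosed with compounds for 2 hours, and assayed with a homogeneous luminogenic HDAC I/II reagent for 30 minutes at room temperature.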
Assay [3] in a line: qHTS assay to identify small molecule HDAC inhibitors - cell viability counter screen (AID 1259365). Further: series mostly up to about 92 µM; nearly all actives have a fitted effect of over 50% in size. In short, it runs like this: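 Measured quantity is CellTiter-Glo luminescence from wild-type HCT-116 cells after compound incubation of 2hr at 37C, 5% CO2; reagent developed 30min at room temperature.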
Assay [4] is described as follows: qHTS assay to identify small molecule antagonists of the sonic hedgehog signaling (Shh) pathway - cell viability counter screen (AID 1259367). Further: nearly all actives have a fitted effect of over 55% in size. Further: potency means the concentration at half of the fitted maximal effect. The method, boiled down: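 Cytotoxicity was assessed in parallel with Shh reporter activity by measuring live-cell protease fluorescence (CellTiter-Fluor) in NIH/3T3 cells stably carrying Gli1-Luc, treated with compound under conditioned medium stimulation for 23 hr plus 1 hr reagent incubation.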

Assay [5] in a line: qHTS assay to identify small molecule antagonists of the sonic hedgehog signaling (Shh) pathway (AID 1259369; calls by dose curve; further: nearly all actives have a fitted effect of over 45% in size; further: potency means the concentration at half of the fitted maximal effect). The method, boiled down: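 NIH/3T3 stable Gli1-Luc clone, 2,000 cells/well, 4hr settle; cpd + conditioned medium 24hr; Luc reagent 30min RT; luminescence.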
The target in assay [6] is Androgen receptor (Homo sapiens) (UniProt P10275). Nature of the assay: qHTS assay to identify small molecule agonists of the androgen receptor (AR) signaling pathway in the presence of an antagonist (AID 1259381; calls by dose curve; further: nearly all actives have a fitted effect of over 15% in size; further: potency means the concentration at half of the fitted maximal effect). In short, it runs like this: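 Luminescent ONE-Glo read, 30min at room temperature, follows 16hr compound exposure (15 concentrations) of MDA-kb2 cells at 37C, 0% CO2, with nilutamide added at 3.0uM final.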

Assay [7] is described as follows: qHTS assay to identify small molecule antagonists of the estrogen receptor beta (ER-beta) signaling pathway - cell viability counter screen (AID 1259382). Further: nearly all actives have a fitted effect of over 55% in size. Further: potency means the concentration at half of the fitted maximal effect. In short, it runs like this: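 Readout: luminescence, CellTiter-Glo, same wells as bla assay. System: ER-beta-UAS-bla GripTite HEK293T, 2% charcoal-stripped FBS. Exposure: compounds plus 1nM 17-beta-estradiol, 16 hr, 37C.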

Assay [8] can be described thus: qHTS assay to identify small molecule agonists or antagonists of the thyroid stimulating hormone receptor (TSHR) signaling pathway - wild type cell line counter screen (AID 1259384; calls by dose curve). In short, it runs like this:
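Wild-type HEK293 cells were plated 18 h at 37 C/5% CO2, pin-dosed with compound plus Ro20-1724 medium, held 30 min at room temperature, then given cAMP-d2 and anti-cAMP-cryptate; fluorescence was read after 1 h. Fifteen concentrations, triplicate.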

The target of assay [9] is Thyrotropin receptor (Homo sapiens) (UniProt P16473). Nature of the assay: qHTS assay to identify small molecule antagonists of the thyroid stimulating hormone receptor (TSHR) signaling pathway (AID 1259385; calls by dose curve; further: nearly all actives have a fitted effect of over 20% in size; further: potency means the concentration at half of the fitted maximal effect). The method, boiled down: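 TSHR-HEK293 cells were plated and held 18 h at 37C/5% CO2, then given compound plus Ro20-1724 and stimulated with TSH at 1.5 ng/mL final. After 30 min at room temperature, cAMP was detected with cAMP-d2/anti-cAMP-cryptate (1 h) by fluorescence.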

Assay [10] addresses Estrogen receptor (Homo sapiens) (UniProt P03372). Nature of the assay: qHTS assay to identify small molecule antagonists of the estrogen receptor alpha (ER-alpha) signaling pathway using the BG1 cell line in the presence of 0.1 nM 17-beta-estradiol (AID 1259244). Further: nearly all actives have a fitted effect of over 50% in size. Further: potency means the concentration at half of the fitted maximal effect. The method, boiled down:
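Compounds were tested against 0.1 nM (final) 17beta-estradiol in VM7Luc4E2 cells, which express full-length ER-alpha and an ERE-luciferase reporter; luminescence was recorded following 22 h exposure.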

The nature of assay [11]: qHTS assay to identify small molecule phospholipidosis (PLD) inducers (AID 1259344; active means well fitted curve in the direction sought with a large enough effect; an effect the other way counts as inactive or inconclusive). The method, boiled down: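 Cells (HepG2, 900 per well) attach for 4 h, receive LipidTOX Red and compound together, incubate 24 h at 37 C, are fixed 30 min with paraformaldehyde/Hoechst, then imaged at one site per well.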
A short description of assay [12]: qHTS assay to identify small molecule agonists of the sonic hedgehog signaling (Shh) pathway - cell viability counter screen (AID 1259366). Further: nearly all actives have a fitted effect of over 50% in size. Further: potency means the concentration at half of the fitted maximal effect. The method, boiled down: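 In quantitative high-throughput format, 3T3 Gli1-Luc cells were exposed to compounds for 24hr and multiplexed for viability using CellTiter-Fluor, incubated 1hr at 37C before the fluorescence read.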

Assay [13] is described as follows: qHTS assay to identify small molecule agonists of the sonic hedgehog signaling (Shh) pathway (AID 1259368; calls by dose curve;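 further: NIH/3T3-derived 3T3Gli1-Luc cells carrying a stable Gli1-driven firefly luciferase reporter; series mostly up to about 92 µM; nearly all actives have a fitted effect of over 15% in size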). In short, it runs like this: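 Hedgehog pathway agonism scored by increased firefly luciferase luminescence in 3T3Gli1-Luc cells treated 24 hr at 37 C; detection used a 30 min room-temperature reagent incubation.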
A short description of assay [14]: qHTS assay to identify small molecule agonists of the androgen receptor (AR) signaling pathway in the presence of an antagonist - cell viability counter screen (AID 1259379).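 Further: MDA-kb2 human breast cancer cells carrying an MMTV luciferase reporter; series mostly up to about 92 µM; nearly all actives have a fitted effect of over 25% in size.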 In short, it runs like this: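 MDA-kb2 viability measured by CellTiter-Fluor fluorescence in the same wells as the luciferase signal; nilutamide 3.0uM final; 15-point compound titration; 16 hr at 37C.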

The nature of assay [15]: qHTS assay to identify small molecule agonists of the estrogen receptor beta (ER-beta) signaling pathway - cell viability counter screen (AID 1259380). Further: nearly all actives have a fitted effect of over 30% in size. Further: potency means the concentration at half of the fitted maximal effect. In short, it runs like this:
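Measured: luminescence from CellTiter-Glo after 30 min at room temperature, added to wells already read for the LiveBLAzer FRET reporter (2 hr substrate); ER-beta-UAS-bla HEK293T cells had 16 hr compound treatment at 37C, 5% CO2.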

Assay [16] in a line: qHTS assay to identify small molecule agonists of the estrogen receptor alpha (ER-alpha) signaling pathway in the presence of an antagonist - cell viability counter screen (AID 1259386).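 Further: series mostly up to about 92 µM; cells exposed to compounds for 22 h at 37 °C before the viability read; nearly all actives have a fitted effect of over 30% in size.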 The method, boiled down: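 The test measures whether compounds kill ER-alpha reporter cells (VM7Luc4E2) under antagonist co-treatment (ICI-182,780, 10.0nM). Fluorescence from CellTiter-Fluor is read after a 22hr exposure.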

Assay [17] has as its target Estrogen receptor (Homo sapiens) (UniProt P03372). Nature of the assay: qHTS assay to identify small molecule agonists of the estrogen receptor alpha (ER-alpha) signaling pathway in the presence of an antagonist (AID 1259383; calls by dose curve; further: top concentration of the series differs between compounds; nearly all actives have a fitted effect of over 15% in size). The method, boiled down: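 Quantitative HTS confirmation: compounds titrated at 15 concentrations onto estrogen-deprived VM7Luc4E2 cells carrying a four-ERE luciferase construct, with ICI-182,780 present at 10.0nM final. Signal is luminescence after 22hr exposure.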

Assay [18] deals with Progesterone receptor (Homo sapiens) (UniProt P06401). Nature of the assay: qHTS assay to identify small molecule agonists of the progesterone receptor (PR) signaling pathway (AID 1346784; calls by dose curve; further: nearly all actives have a fitted effect of over 30% in size; further: potency means the concentration at half of the fitted maximal effect). In short, it runs like this:
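Reporter assay, GripTite PR-UAS-bla HEK 293T cells: 16 hr exposure to DMSO-dissolved compounds at 37C, 5% CO2, in steroid-depleted (2% charcoal-stripped FBS) medium; beta-lactamase measured by FRET fluorescence.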

For assay [19], the target named is Estrogen receptor beta (Homo sapiens) (UniProt Q92731). Nature of the assay: qHTS assay to identify small molecule agonists of the estrogen receptor beta (ER-beta) signaling pathway (AID 1259377; active means well fitted activation curve with a large enough effect in the signal ratio in the repeat runs, not every such curve was filed as active; the % refers to the signal ratio). In short, it runs like this:
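Reporter cells (HEK293T, ER-beta-UAS-bla) receive compounds or DMSO after a 6 hr pre-incubation. They then incubate 16 hr at 37C/5% CO2, and fluorescence from LiveBLAzer B/G substrate is measured after 2 hours at room temperature.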

Structures are written as SMILES. Values joined by “and” are separate entries in the source; they are usually repeats but may differ in a detail not shown here. Identical values can stand only once. Records with an inconclusive call do not appear. Active and inactive are the calls of the source. Unless noted, the call rests on the fitted dose curve; in most records, active means well fitted curve in the direction sought with a large enough effect in the repeat runs; inconclusive means weak or mixed curves; inactive means no such curve, though single readings can be large; an effect the other way counts as inactive or inconclusive.

Androgen receptor (Homo sapiens), sequence (P10275 whole entry, looked up): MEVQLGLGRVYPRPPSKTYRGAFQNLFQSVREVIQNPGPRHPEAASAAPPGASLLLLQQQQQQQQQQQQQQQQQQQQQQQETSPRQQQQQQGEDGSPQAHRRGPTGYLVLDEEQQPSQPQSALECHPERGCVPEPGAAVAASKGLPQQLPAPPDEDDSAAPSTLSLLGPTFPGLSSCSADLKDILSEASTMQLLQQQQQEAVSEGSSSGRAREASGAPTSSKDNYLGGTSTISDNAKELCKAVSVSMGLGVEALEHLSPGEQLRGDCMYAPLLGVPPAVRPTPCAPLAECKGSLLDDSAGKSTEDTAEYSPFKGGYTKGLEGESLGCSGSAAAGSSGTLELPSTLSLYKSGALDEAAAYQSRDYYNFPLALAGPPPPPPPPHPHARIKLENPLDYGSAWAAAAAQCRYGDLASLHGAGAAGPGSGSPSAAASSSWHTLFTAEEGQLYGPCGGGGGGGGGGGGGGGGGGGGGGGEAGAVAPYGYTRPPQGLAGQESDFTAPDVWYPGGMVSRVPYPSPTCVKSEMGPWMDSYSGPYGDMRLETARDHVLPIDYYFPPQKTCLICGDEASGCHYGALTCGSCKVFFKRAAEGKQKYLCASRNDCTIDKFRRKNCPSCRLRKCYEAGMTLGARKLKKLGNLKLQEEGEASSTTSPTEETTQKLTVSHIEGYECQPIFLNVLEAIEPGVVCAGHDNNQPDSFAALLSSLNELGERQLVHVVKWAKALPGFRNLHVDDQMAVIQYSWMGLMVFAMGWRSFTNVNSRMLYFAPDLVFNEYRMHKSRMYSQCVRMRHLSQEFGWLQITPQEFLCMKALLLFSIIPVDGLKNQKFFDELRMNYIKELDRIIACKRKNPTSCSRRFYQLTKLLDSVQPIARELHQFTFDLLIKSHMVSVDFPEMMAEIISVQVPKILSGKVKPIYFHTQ
Thyrotropin receptor (Homo sapiens), sequence (P16473 whole entry, looked up): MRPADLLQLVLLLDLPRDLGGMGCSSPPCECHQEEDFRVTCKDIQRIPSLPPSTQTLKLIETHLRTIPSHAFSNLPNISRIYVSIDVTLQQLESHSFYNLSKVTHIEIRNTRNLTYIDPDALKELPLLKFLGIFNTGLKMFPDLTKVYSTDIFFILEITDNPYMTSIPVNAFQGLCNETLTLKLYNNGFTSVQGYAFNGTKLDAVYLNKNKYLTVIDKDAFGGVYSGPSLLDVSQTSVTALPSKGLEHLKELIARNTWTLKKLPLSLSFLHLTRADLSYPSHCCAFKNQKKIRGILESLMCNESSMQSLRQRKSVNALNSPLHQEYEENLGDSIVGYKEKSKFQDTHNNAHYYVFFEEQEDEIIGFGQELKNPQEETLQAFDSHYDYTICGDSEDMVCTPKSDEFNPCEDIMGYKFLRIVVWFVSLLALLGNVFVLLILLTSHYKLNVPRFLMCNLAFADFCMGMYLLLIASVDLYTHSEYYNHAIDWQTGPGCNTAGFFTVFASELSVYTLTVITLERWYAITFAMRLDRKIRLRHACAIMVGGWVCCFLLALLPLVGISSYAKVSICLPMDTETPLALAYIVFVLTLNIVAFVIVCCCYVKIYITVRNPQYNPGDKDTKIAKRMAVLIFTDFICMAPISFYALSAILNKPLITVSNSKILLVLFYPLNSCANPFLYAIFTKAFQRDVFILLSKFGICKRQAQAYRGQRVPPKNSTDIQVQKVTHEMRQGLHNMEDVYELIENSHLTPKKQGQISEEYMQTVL
Estrogen receptor (Homo sapiens), sequence (P03372 whole entry, looked up): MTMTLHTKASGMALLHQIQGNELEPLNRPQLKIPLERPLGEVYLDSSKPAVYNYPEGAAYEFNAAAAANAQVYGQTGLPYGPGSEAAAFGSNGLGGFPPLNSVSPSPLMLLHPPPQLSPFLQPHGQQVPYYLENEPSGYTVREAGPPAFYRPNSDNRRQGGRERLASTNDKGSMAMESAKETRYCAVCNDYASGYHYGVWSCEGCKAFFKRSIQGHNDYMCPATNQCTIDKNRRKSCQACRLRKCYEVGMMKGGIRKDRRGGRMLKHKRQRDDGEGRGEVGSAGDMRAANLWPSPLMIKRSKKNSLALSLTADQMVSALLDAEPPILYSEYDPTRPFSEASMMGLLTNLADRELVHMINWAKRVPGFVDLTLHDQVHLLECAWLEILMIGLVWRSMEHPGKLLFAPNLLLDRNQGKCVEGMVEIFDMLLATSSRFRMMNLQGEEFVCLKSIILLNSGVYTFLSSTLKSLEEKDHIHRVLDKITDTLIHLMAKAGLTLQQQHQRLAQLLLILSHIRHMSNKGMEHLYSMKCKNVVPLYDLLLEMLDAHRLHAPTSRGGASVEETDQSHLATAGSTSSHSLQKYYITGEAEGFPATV
Estrogen receptor beta (Homo sapiens), sequence (Q92731 whole entry, looked up): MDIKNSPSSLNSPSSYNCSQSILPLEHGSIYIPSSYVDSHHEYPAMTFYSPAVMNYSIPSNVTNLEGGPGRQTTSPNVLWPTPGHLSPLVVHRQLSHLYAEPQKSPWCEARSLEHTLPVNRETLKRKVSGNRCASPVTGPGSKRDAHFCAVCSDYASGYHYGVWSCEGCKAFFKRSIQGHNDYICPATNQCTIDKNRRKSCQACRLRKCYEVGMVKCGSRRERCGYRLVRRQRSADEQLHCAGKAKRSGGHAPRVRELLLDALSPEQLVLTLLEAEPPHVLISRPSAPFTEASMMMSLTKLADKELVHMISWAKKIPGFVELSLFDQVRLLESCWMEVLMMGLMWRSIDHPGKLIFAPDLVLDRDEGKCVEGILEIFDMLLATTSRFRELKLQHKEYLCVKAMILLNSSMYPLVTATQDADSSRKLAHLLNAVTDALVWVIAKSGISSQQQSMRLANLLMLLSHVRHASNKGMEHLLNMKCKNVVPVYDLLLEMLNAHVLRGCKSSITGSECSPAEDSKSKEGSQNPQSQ
Progesterone receptor (Homo sapiens), sequence (P06401 whole entry, looked up): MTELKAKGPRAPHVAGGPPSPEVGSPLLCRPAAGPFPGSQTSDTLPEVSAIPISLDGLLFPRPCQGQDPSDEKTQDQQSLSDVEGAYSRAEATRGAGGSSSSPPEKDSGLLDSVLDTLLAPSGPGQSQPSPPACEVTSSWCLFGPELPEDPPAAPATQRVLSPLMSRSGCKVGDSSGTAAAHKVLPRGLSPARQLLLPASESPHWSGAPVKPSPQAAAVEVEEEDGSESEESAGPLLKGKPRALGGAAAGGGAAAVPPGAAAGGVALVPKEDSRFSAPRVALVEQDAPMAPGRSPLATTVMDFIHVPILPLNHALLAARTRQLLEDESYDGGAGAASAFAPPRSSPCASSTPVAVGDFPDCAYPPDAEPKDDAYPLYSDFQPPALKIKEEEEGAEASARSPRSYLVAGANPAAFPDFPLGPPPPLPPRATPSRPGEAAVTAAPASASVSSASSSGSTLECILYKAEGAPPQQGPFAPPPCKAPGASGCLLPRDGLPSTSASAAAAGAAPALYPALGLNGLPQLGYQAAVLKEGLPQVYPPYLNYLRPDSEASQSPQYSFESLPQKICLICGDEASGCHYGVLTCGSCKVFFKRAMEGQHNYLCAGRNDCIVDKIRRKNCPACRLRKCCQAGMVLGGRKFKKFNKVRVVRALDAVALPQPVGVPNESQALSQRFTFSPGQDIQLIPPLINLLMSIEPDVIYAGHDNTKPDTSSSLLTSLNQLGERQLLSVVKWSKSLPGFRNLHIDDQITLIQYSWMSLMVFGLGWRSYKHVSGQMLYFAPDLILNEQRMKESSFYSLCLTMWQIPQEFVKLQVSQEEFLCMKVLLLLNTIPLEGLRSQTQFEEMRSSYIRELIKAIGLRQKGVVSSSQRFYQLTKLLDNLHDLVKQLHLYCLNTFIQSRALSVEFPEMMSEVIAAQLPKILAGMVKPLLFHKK

With `CC[C@@]1(O)C(=O)OCc2c1cc1n(c2=O)Cc2c-1nc1ccccc1c2/C=N/OC(C)(C)C`, the Potency was 133 nM (active) in assay [1], 0.0668 µM (active) in assay [5] and 11.9 µM (active) in [9]. The Potency result in assay [2], in assay [3], in [4], in assay [6] and in [7] was “inactive” throughout. For the same compound, the call in assay [8] was inactive.
In the case of `CSc1ccc(C(=O)c2[nH]c(=O)[nH]c2C)cc1`, the Potency result in assay [10], in [11], in assay [2], in [3], in [12] and in [4] was “inactive” in each case. For the same compound, the Potency result in assay [13], in [5], in [14], in assay [15], in [7] and in [9] was “inactive” throughout. In assay [16], the Potency entry was “inactive”. Besides, the compound was called inactive in [8].
On to `CC(C)n1nc(-c2cc3cc(O)ccc3[nH]2)c2c(N)ncnc21`, for which the Potency in [10] was 0.376 µM (active); in [12], 841 nM (active); in assay [4] it was 944 nM (active); in assay [5] it was 1.5 µM (active); in assay [15] it was 0.211 µM (active). Also, the Potency entry in [11], in assay [2], in assay [3], in assay [13], in assay [17] and in [18] was “inactive” throughout. Further, in assay [8], the compound was classed as inactive.
With `Oc1c(Cl)cc(Cl)c2cccnc12`, the Potency in [10] is 18.8 µM (active); in [12], 4220 nM (active); in assay [15], 4.73 µM (active); in assay [7], 11.9 µM (active). Besides, the Potency result in assay [11], in [2], in assay [3], in assay [13], in assay [9] and in assay [16] was “inactive” in each case. Further, in assay [8], the compound was called inactive.
`Nc1c2ccccc2nc2ccccc12`: the Potency result in assay [10], in [11], in assay [2], in assay [3], in assay [4] and in assay [13] was “inactive” throughout. Moreover, the Potency entry in [5], in [17], in assay [9] and in [16] was “inactive” each time. Moreover, the Potency in assay [15] is 2.14 µM (active) and 3.35 µM (active); in assay [18], 4.79 µM (active).
On to `NC(=O)NS(=O)(=O)c1ccc(N)cc1`, for which the Potency entry in [10], in assay [11], in assay [2], in [3], in [12] and in [4] was “inactive” throughout. In addition, the Potency entry in assay [13], in assay [5], in assay [19], in [14], in assay [15] and in assay [7] was “inactive” each time. Moreover, the Potency result in [17], in assay [9] and in assay [16] was “inactive” each time. Further, in [8], the result was inactive.
On to `Nc1ccc2c3c(cccc13)-c1ccccc1-2`, for which the Potency entry in assay [1], in assay [2], in assay [3], in assay [13] and in assay [5] was “inactive” each time. In addition, the Potency in assay [15], in [6] and in assay [7] was 49.1 µM (active) throughout. Besides, the result in assay [8] was inactive.
Take `Cn1cc(C(=O)[C@@H]2CCc3nc[nH]c3C2)c2ccccc21`: the Potency result in assay [10], in [11], in assay [2], in assay [3], in assay [12] and in assay [13] was “inactive” each time. The Potency entry in assay [19], in [14], in assay [7], in assay [17], in assay [9] and in [16] was “inactive” in each case. Further, the Potency in assay [5] was 15 µM (active). Besides, the compound was classed as inactive in assay [8].

Values taken from PubChem BioAssay (Tox21).
